Screening data (PubChem)
SW480 rereplic – A quantitative high throughput screen for small molecules that induce DNA re-replication in SW480 colon adenocarcinoma cells | Potency, µM (top dose mostly 46.1 µM), for the others: top-dose re-replication activation, hits mostly activators | AID 624297, 2012 | actives 1.8% (n = 340,000) | SW480 DNA re-replication, Hoechst DNA content imaging, 48 h; note: potency is the fitted concentration of half-maximal effect; % of control where 0% means no effect; nearly all actives have a fitted effect of over 55% in size
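Quantitative HTS format with DMSO vehicle controls; 48 hr drug incubation at 37 C, then 40 min Hoechst staining and scanning imager measurement at 405 nm excitation.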
TDP1 cell CPT – qHTS for Inhibitors of human tyrosyl-DNA phosphodiesterase 1 (TDP1): qHTS in cells in presence of CPT; Potency, µM (series often up to 46.2 µM), without a hit: at the top dose activity change, negative = growth inhibition, hits mostly inhibitors; actives 12% (n = 420,000); chicken DT40 Tdp1-/-;hTDP1 cells + 20 nM CPT, ATP luminescence, 48 h; note: potency is the fitted concentration of half-maximal effect; % is set by controls: 0 for no effect and ±100 for the full control effect; nearly all actives have a fitted effect of over 55% in size
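Chicken DT40 Tdp1-/- cells complemented with human TDP1, 400 cells/well, exposed to compounds plus 20 nM camptothecin for at least 48 h at 37 C; viability read as ATP content by CellTiter-Glo luminescence.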
Chronic BCR inh – qHTS Assay to Find Inhibitors of Chronic Active B-Cell Receptor Signaling; AID 493014, 2011; Potency, µM (doses to about 46.1 µM), without a hit: top-dose activity change, negative = inhibition, usual class: inhibitors; actives 0.05% (n = 340,000); ABC-DLBCL IkBa-CBG/CBR reporter, luminescence ratio, 4 h; active = well fitted inhibition curve with a large enough effect in the signal ratio, with a control signal flat, not every such curve was filed as active; inconclusive = small, poorly fitted or top-dose-only effect, or effect the other way, or a change in a side signal; the % refers to the signal ratio;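 note: potency is the fitted concentration of half-maximal effect; plate controls were basal doxycycline-induced cells for no effect and cells given 10 µM MG132 for full effect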
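Cell line TMD8 (human ABC DLBCL), stably expressing tet-inducible CBG68-IkBa fusion and CBR; IMDM/0.5% FBS; cpd up to 46 uM; dox induction, 4 h, 37C/5% CO2; dual luminescence; green/red ratio; MG132 control.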
TDP1 cell noCPT – qHTS for Inhibitors of human tyrosyl-DNA phosphodiesterase 1 (TDP1): qHTS in cells in absence of CPT | AID 686978, 2013 | actives 15% (n = 420,000) | DT40 Tdp1-/- hTDP1 cells, no CPT, ATP luminescence, 48 h | Potency, µM (highest dose often 46.2 µM), for the others: at the highest dose activity change, negative = growth inhibition, most hits filed as inhibitors; note: potency is the fitted concentration of half-maximal effect; % is set by controls: 0 for no effect and ±100 for the full control effect; nearly all actives have a fitted effect of over 55% in size
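Readout: luminescence from CellTiter-Glo after 30 min in the dark at RT. Cells: DT40 Tdp1-/- with stable hTDP1, 400/well. Exposure: compounds alone, ≥48 hr, 37 °C.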
MCF10A rerep – A quantitative high throughput screen for small molecules that induce DNA re-replication in MCF 10a normal breast cells; Potency, µM (top dose mostly 46.1 µM), for the others: at the top dose activity, positive = re-replication, most hits filed as activators; actives 2.9% (n = 350,000); MCF 10A DNA re-replication, Hoechst nuclear intensity, 48 h; note: potency is the fitted concentration of half-maximal effect; % of control where 0% means no effect; nearly all actives have a fitted effect of over 50% in size
IL1B secr inh – qHTS for Inhibitors of Inflammasome Signaling: IL-1-beta AlphaLISA Primary Screen | activity change, % at 57.5 µM | actives 4.7% (n = 360,000) | AID 743279, 2014 | THP-1 LPS/ATP IL-1B secretion, AlphaLISA, 16 h; hits give low values; in the data active = activity change below about -50%; inconclusive = mostly about -30% to -49%; note: % is set by controls: 0 for no effect and ±100 for the full control effect
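Secreted IL-1B measured by AlphaLISA bead assay after 16 h compound exposure of THP-1 cells; compounds (final up to 57.5 uM) added 1 h before LPS (250 ng/mL) and ATP (1.25 mM) stimulation; lower signal means less secretion.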
* hit, by the source's call; i = inactive; ? = inconclusive; . = not tested or not shown; [ ] = another dose, or the depositor's remark. Compounds with a hit are over-represented: about 19% of the library has one in this group of screens. Unless noted, calls come from the whole dose curve; as a rule, active = well fitted curve in the direction sought with a large enough effect; inconclusive = small, poorly fitted or top-dose-only effect, or another doubt; inactive = no such curve, though single readings can be large; an effect the other way counts as inactive or inconclusive.

SMILES	SW480 rereplic	TDP1 cell CPT	Chronic BCR inh	TDP1 cell noCPT	MCF10A rerep	IL1B secr inh
COc1cc(C=O)ccc1OCCOCCOc1ccc(Cl)cc1	2%	?	8%	?	2%	6
COc1cc(C(=O)c2cocc2C(=O)c2ccc3c(c2)OCO3)cc(OC)c1OC	1.8µM*	0.73µM*	?	0.73µM*	?	50
COc1ccc(C)cc1NC(=O)c1cc(S(=O)(=O)N2CCCCC2)c[nH]1	.	-20%	.	?	.	.
CS(=O)(=O)N1CCN(c2ccccc2NC(=O)c2cc3ccccc3o2)CC1	-11%	-29%	?	15µM*	-2%	-11
COc1ccc(C2CC(=O)c3cnc4c(-c5ccc(F)cc5)c(C)nn4c3C2)cc1OC (centres undefined)	.	4%	.	-5%	.	.
CC1(c2nnc(Cc3ccccc3)o2)CC(c2ccccc2[N+](=O)[O-])=NO1 (centres undefined)	-7%	?	5%	?	24%	-22
O=C(CN1CCN(S(=O)(=O)c2ccccc2)CC1)Nc1ccc([N+](=O)[O-])cc1	14%	18µM*	0%	12µM*	-4%	6
CC(=O)N1CCc2cc(Br)cc(S(=O)(=O)N3CCC(C)CC3)c21	.	-10%	.	-20%	.	.
O=C(CN1CCN(C(=O)c2ccco2)CC1)Nc1cc(C(F)(F)F)ccc1Cl	0%	?	5%	23µM*	14%	-9
NS(=O)(=O)c1ccc(CCNc2ccn3nc(-c4ccc(OCCN5CCOCC5)cc4)cc3n2)cc1	.	18µM*	.	15µM*	.	-11
O=C1Nc2ccccc2C(=O)N(Cc2ccccc2)C1C(=O)NC1CC1 (centres undefined)	.	6%	.	1%	.	23
O=C(NC(O)C(=O)c1ccccc1)c1cccs1 (centres undefined)	2%	?	?	?	?	33
O=C(CSCc1ccccc1)N/N=C/c1ccc(OCC(=O)N2CCCCC2)cc1	-12%	-6%	-5%	-26%	25%	0
COc1ccc(C(=O)C[C@@H]2OC[C@H](C(C)C)N2S(=O)(=O)c2ccc(C)cc2)cc1OC	.	?	.	?	.	-12
COc1ccc([N+](=O)[O-])c2c1CCN2C(=O)CC[C@H](N)C(=O)O	.	3%	.	-16%	.	.
CSc1ccccc1CNc1nc(NCC2CC2)nc2ccsc12	.	15µM*	.	21µM*	.	-106*
CC(=O)Nc1cccc(OCCCNS(=O)(=O)c2ccc(F)cc2)c1	-5%	?	-13%	?	0%	6
O=C(Cc1ccccc1)Nc1sc2c(c1C(=O)Nc1ccc(Br)cc1)CCCC2	.	12µM*	.	21µM*	.	.
CCc1nc2ccc(C(=O)Nc3cc(-c4ccccc4)ccc3OC)cn2c1N(CCN(C)C)CC1CC1	.	21µM*	.	15µM*	.	?
NC(=S)N/N=C/c1ccc(OC(=O)c2cccnc2)cc1	?	2%	?	0%	2%	27
CCCCCCN(C(=O)CCCCCN1C(=O)NC(c2ccc([N+](=O)[O-])cc2)C(C(=O)OCc2ccccc2)=C1C)C(C(=O)NCCCC)C1CCCCC1 (centres undefined)	-6%	?	3%	5.8µM*	8%	15
O=[N+]([O-])c1ccc(C=Nc2ccccc2)cc1	.	?	.	?	.	-21
CC1CC(C)CN(S(=O)(=O)N2CCC(C(=O)NCCc3ccccc3)CC2)C1 (centres undefined)	-2%	-13%	2%	-4%	-1%	17
Cc1ccccc1-n1c(C)nnc1SC(C)C(=O)NCc1ccco1 (centres undefined)	.	-21%	.	-3%	.	.
CCOCCc1nn2c(=O)cc(COC(=O)c3ccc(NC(=O)C(C)(C)C)cc3)nc2s1	.	16µM*	.	13µM*	.	.
SMILES	SW480 rereplic	TDP1 cell CPT	Chronic BCR inh	TDP1 cell noCPT	MCF10A rerep	IL1B secr inh
O=C(NC(=S)Nc1ccccc1Br)c1ccc2c(c1)OCO2	-11%	19%	9%	3%	-3%	12
COc1cc2c(cc1OC)[C@@H](NC(=O)CCc1ccccc1)[C@H](OCc1ccccc1)C2	?	10µM*	0%	?	-7%	-21
Cc1ccc(-n2nc3ccc(N)cc3n2)cc1Cl	26%	?	-5%	-27%	?	17
COc1ccc(CNC(=O)c2cccc3c(-c4cccc(C(N)=O)c4)coc23)cc1OC	.	3.7µM*	.	5.2µM*	.	52
CCN(CC)c1ccc2c(Cl)cc(=O)oc2c1	?	23µM*	-9%	-29%	?	-27
NC(=O)c1csc(C2OC(CO)C(O)C2O)n1 (centres undefined)	.	0.046µM*	.	0.026µM*	.	94
CCOC(=O)C1=C(C)NC2=C(C(=O)CC(c3cccs3)C2)C1c1cccs1 (centres undefined)	?	?	?	?	20µM*	?
Cn1cnc([N+](=O)[O-])c1NCc1ccccc1	-13%	3%	0%	-3%	1%	10
Cc1ccc2nc(-c3ccccc3)cc(C(=O)N3CCN(c4ccccc4O)CC3)c2c1	-3%	?	-13%	?	25%	-23
Cc1ccc(N(CC(=O)NCCc2ccccc2)S(=O)(=O)c2c(C)noc2C)cc1	7%	?	12%	?	2%	-8
COc1cc(-c2noc(-c3ccc(NCC4CCCO4)c([N+](=O)[O-])c3)n2)cc(OC)c1OC (centres undefined)	.	7.3µM*	.	3.7µM*	.	.
Cc1ccc(-c2nc3sc(CCNS(=O)(=O)c4cc(F)ccc4F)c(C)n3n2)cc1	.	?	14%	21µM*	.	.
CNC(=S)NNC(=O)c1ccc2c(c1)OCO2	0%	1%	?	4%	1%	0
Cc1cc(Br)ccc1NC(=O)CN(C)Cc1cccs1	4%	-25%	?	?	3%	-16
O=C(CCN1C(=O)C2C3C=CC(C4CC34)C2C1=O)Nc1ccc(Cl)cc1O (centres undefined)	0%	-3%	-11%	?	0%	5
COc1ccc(Oc2ncc3nc(-c4ccc(F)cc4)c(=O)n(Cc4cccs4)c3n2)cc1	.	12%	.	-4%	.	.
COC(=O)c1ccc(C23CC4(C2)[C@H](CN(CC2CCCCC2)[C@@H]4c2ccccc2)C3c2ccccc2)cc1 (some centres undefined)	3%	26µM*	0%	?	?	-25
CCCCCNC(=O)c1ccc2c(c1)nc(C)n2-c1cccc(C)c1	.	15µM*	?	?	.	.
